Assay results from PubChem BioAssay (NCATS).
Records with an inconclusive call do not appear. Active and inactive are the calls of the source. Calls follow the shape of the dose curve; as a rule, active = well fitted curve in the direction sought with a large enough effect; inconclusive = small, poorly fitted or top-dose-only effect, or another doubt; inactive = no such curve, though single readings can be large; an effect the other way counts as inactive or inconclusive.

Legend:
[1] = qHTS for compounds that reverse cellular toxicity of Amyloid beta (A-beta) peptide in yeast: LOPAC Validation Assay (AID 720559);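 also: plate controls were DMSO for no effect and equimolar ferric chloride plus clioquinol rescue for full effect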
Method in brief: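 Yeast cells expressing toxic A-beta were combined with pinned compounds in growth medium and incubated 48 hr at 30 C. Growth was read as absorbance at 600 nm and normalized to DMSO and to an equimolar FeCl3/clioquinol positive control.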

[2] = qHTS for Activators of Parkin Expression: LOPAC Validation Assay (NLuc Reporter) (AID 720572;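 also: 0% = DMSO and 100% = positive control compound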)
Method in brief: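 Parkin promoter-driven FLuc/NLuc neuronal reporter cells; 24 h plating, 7-pt dose response, 24 h at 37 C/5% CO2; FLuc then NanoLuc reagent, 10 min each, luminescence; DMSO/positive control normalized.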

[3] = qHTS for Activators of Parkin Expression: LOPAC Validation Assay (FLuc Reporter) (AID 720573;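 also: 0% = DMSO and 100% = positive control compounds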)
Method in brief: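 Neuronal cell line stably carrying FLuc/NLuc coincidence reporter under Parkin promoter; cells plated 24 h, then compounds added in 7-point dose response for 24 h at 37 C. FLuc luminescence read; normalized to DMSO and positive control (100%).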

[4] = molecular target: T1, Hexokinase-4 (Homo sapiens) + Glucokinase regulatory protein (Homo sapiens) (UniProt P35557+Q14397); experiment: qHTS assay for inhibitors of recombinant human GCK-GKRP interaction: Diaphorase-coupled assay (AID 743205)
T1 sequence (P35557 whole entry, looked up): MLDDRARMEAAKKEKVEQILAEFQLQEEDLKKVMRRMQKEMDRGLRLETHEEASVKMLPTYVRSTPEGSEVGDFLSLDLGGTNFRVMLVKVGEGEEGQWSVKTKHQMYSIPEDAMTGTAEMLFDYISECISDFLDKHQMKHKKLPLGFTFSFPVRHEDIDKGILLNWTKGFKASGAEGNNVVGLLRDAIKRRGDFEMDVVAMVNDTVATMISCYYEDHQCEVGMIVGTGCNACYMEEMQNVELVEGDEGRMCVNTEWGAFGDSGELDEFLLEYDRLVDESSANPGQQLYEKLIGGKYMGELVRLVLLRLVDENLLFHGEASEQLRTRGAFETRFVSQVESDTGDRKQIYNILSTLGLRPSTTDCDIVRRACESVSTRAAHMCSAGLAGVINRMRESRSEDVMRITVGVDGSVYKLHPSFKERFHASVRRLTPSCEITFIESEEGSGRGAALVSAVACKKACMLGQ
T1 sequence (Q14397 whole entry, looked up): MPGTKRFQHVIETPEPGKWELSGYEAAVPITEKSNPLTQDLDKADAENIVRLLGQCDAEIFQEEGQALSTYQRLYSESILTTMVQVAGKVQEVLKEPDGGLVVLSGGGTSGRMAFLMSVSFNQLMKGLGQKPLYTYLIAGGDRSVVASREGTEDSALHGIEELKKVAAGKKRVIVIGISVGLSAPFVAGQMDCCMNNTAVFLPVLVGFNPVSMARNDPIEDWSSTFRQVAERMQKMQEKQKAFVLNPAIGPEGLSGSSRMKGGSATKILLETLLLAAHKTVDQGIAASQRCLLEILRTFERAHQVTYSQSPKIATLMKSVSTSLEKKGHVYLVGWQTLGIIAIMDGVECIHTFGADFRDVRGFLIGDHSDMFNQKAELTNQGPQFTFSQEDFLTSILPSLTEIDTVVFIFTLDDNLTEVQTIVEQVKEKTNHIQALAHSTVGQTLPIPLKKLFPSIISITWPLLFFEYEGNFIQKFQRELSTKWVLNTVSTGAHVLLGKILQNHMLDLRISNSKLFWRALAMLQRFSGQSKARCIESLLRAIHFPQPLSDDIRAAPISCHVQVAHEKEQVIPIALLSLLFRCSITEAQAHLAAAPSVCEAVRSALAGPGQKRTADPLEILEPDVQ
Method in brief: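 GST-GCK (10 nM) with FLAG-GKRP (10 nM), 5 mM glucose and 0.4 mM ATP in pH 7.6 Hepes; compounds preincubated 20 min with substrate. G6PDH/diaphorase coupling converts resazurin to resorufin, read kinetically (ex 525/em 590 nm) for 30 min.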

[5] = molecular target: T1, Hexokinase-4 (Homo sapiens) + Glucokinase regulatory protein (Homo sapiens); experiment: qHTS assay for inhibitors of recombinant human GCK-GKRP interaction: ADP-Glo assay (AID 743206);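 also: plate controls were DMSO plus enzyme for no effect and no enzyme for full effect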
Method in brief: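 GST-GCK and FLAG-GKRP (15 nM each in the dispensed mix, with 2 uM S6P) react with 0.4 mM ATP and 5 mM glucose (final) in Hepes pH 7.6 for 60 min at room temperature. ADP is measured by ADP-Glo luminescence.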

[6] = molecular target: T1, Hexokinase-4 (Homo sapiens) + Glucokinase regulatory protein (Homo sapiens); experiment: qHTS assay for inhibitors of recombinant human GCK-GKRP interaction: HTRF assay (AID 743207);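 also: 0% = DMSO with GCK present and -100% = DMSO wells lacking GCK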
Method in brief: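 GST-GCK and FLAG-GKRP (5 nM each) were combined with 2 uM S6P in pH 7.1 Hepes/MgCl2/KCl/DTT buffer, then compound and anti-FLAG XL665/anti-GST K antibodies were added. After 60 min at room temperature, HTRF 665/615 nm emission was read.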

[7] = qHTS Assay for Identifying Gametocytocidal Compounds (AID 743244);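 also: % is scaled to controls: 0 for no effect and ±100 for the full control effect; actives lower the fluorescent signal which means gametocytes are killed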; settings: P. falciparum 3D7 stage III-V gametocytes, alamarBlue, 72 h; max response: hits give low values
Method in brief: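 Stage III–V gametocytes of P. falciparum 3D7 were seeded at 20,000 cells/well onto pre-dispensed compounds. After 72 h, 37 °C, 5% CO2, alamarBlue was added for another 24 h.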

[8] = qHTS assay for measurement of the activity of small molecule inhibitors on Zika virus induced Caspase-3 activity in human iPSC derived neural progenitor cells (hNPCs) (AID 1224857); also: % of control where 0% means no effect; nearly all actives have a fitted effect of over 65% in size
Method in brief: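 Values are percent inhibition of virus-induced caspase-3/7 signal, scaled between uninfected cells and ZIKV-infected cells. Infection used 2 FFU/cell for 6 h after 1 h compound exposure.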

CC(=O)NBr
inactive: outcome [1] | Potency [2] | outcome [3] | Potency [4] | outcome [5] | outcome [6] | max response [7] 10.7% | Potency [8]

CC(C)CC(NP(=O)(O)O[C@@H]1O[C@@H](C)[C@H](O)[C@@H](O)[C@H]1O)C(=O)NC(Cc1c[nH]c2ccccc12)C(=O)O (stereo not given in full)
inactive: outcome [6] | Potency [8]

NC(Cc1cc(O)c(O)cc1O)C(=O)O (stereo not given)
inactive: outcome [1] | Potency [2] | outcome [3] | Potency [4] | outcome [5] | max response [7] 2.05% | Potency [8]

C[N+]1(C)CCOC(O)(c2ccc(-c3ccc(C4(O)C[N+](C)(C)CCO4)cc3)cc2)C1 (stereo not given)
inactive: outcome [1] | Potency [2] | outcome [3] | Potency [4] | outcome [5] | outcome [6] | max response [7] 5.92% | Potency [8]

Clc1cc(I)cc(Cl)c1NC1=NCCN1
inactive: outcome [1] | Potency [2] | outcome [3] | Potency [4] | outcome [5] | outcome [6] | max response [7] 44.8% | Potency [8]

CCN1C[C@@]2(COC)C3[C@@H](OC)C4[C@@H]1C3([C@@H]1C[C@]3(O)[C@H](OC(=O)c5ccccc5)[C@@H]1[C@]4(OC(C)=O)[C@@H](O)[C@@H]3OC)[C@H](OC)C[C@H]2O
inactive: outcome [1] | Potency [2] | outcome [3] | Potency [4] | outcome [5] | outcome [6]

COc1cc(CC(C)N)c(OC)cc1I (stereo not given)
inactive: outcome [1] | Potency [2] | outcome [3] | Potency [4] | outcome [5] | outcome [6] | max response [7] 3.52%

CC(Cc1ccc(OCC(=O)O)cc1)NCC(O)c1cccc(Cl)c1 (stereo not given)
inactive: outcome [1] | Potency [2] | outcome [3] | Potency [4] | outcome [5] | outcome [6] | max response [7] 16.8%

N#C/C(=C/c1ccc(O)c(O)c1)C(N)=S
inactive: outcome [1] | Potency [2] | outcome [3] | Potency [4] | outcome [5] | outcome [6] | max response [7] 27.1%
